PLCg1 inh: PLC-gamma1 enzyme inhibitors, primary screen, biochemical, fluorescence, purified enzyme; 1-phosphatidylinositol 4,5-bisphosphate phosphodiesterase gamma-1 (Homo sapiens), P19174; fluorogenic substrate; inhibition, % at 12.2 µM; hit rate 0.84% among 370,000; AID 720700, 2013
PLC-beta3 inh: human PLC-beta3 inhibitors, primary screen, biochemical, fluorescence. Purified PLC-beta3, fluorogenic substrate. 1-phosphatidylinositol 4,5-bisphosphate phosphodiesterase beta-3 (Homo sapiens), Q01970. hit rate 0.18% among 370,000. AID 720704, 2013. inhibition, % at 12.2 µM; in the data active = inhibition above about 11%;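 note: 0% = median of compound wells on plate and 100% = full blocker control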
ADAM10 inh: human ADAM10 inhibitors, primary screen, biochemical, QFRET, HTS; inhibition, % at 7 µM; recombinant ADAM10, EDANS/DABCYL FRET peptide cleavage, 3 h; hit rate 0.62% among 370,000; AID 720582, 2013;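 active = inhibition above a per-campaign cutoff equal to the mean of compounds falling between control-based bounds plus 3 SD, cut at about 20% in these data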;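 note: 0% = DMSO wells while the 100% control is not disclosed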
Rce1 inh: yeast Rce1p protease inhibitors, primary screen, biochemical, fluorescence, cell-free homogeneous; AID 2563, 2010; CAAX prenyl protease 2 (Saccharomyces cerevisiae (strain ATCC 204508 / S288c)), Q03530; calls only; yeast membranes, quenched prenylated peptide cleavage fluorescence; hit rate 0.27% among 290,000;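 active = fall in fluorescence gain of 50% or more versus controls, with final raw signal at or below 3038400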;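 note: plate controls were neutral control wells for no effect and wells lacking membranes for full effect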
Target sequence (Q03530 whole entry, looked up): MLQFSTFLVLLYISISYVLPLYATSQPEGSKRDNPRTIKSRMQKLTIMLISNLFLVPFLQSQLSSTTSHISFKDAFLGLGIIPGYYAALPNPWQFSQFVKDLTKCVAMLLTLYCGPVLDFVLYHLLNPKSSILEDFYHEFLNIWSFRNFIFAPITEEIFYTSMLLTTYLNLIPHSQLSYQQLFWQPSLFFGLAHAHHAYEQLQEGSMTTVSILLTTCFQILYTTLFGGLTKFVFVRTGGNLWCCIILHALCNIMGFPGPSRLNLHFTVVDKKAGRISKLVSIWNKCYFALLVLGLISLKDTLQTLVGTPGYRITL
ADAM17 inh: ADAM17 inhibitors, primary screen, biochemical, QFRET; recombinant ADAM17, EDANS/DABCYL FRET peptide cleavage; inhibition, % at 6.95 µM; hit rate 0.83% among 370,000; AID 720648, 2013;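 active = inhibition above the mean of compounds lying between control limits plus 3 SD, set per campaign, cut at about 8.5% in these data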;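 note: 0% = DMSO-only wells as the low control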
ADAM10 ctr: ADAM10 inhibitors, counter-screen for ADAM17 exosite inhibitor project, biochemical, FRET, human ADAM10; AID 743256, 2014; inhibition, % at 6.95 µM; hit rate 47% among 2,900; recombinant ADAM10, EDANS/DABCYL FRET peptide cleavage, 3 h; shares compounds with ADAM17 inh;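 active = mean inhibition over the triplicate runs exceeds the activity threshold set in the earlier primary screen, cut at about 20% in these data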;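 note: 0% = DMSO wells and 100% = marimastat wells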
ADAM17 confirm: ADAM17 inhibitors, hit retest, confirmation, biochemical, QFRET peptide cleavage; hit rate 65% among 2,900; inhibition, % at 6.95 µM; shares compounds with ADAM17 inh; recombinant ADAM17, EDANS/DABCYL QFRET peptide cleavage;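 active = mean inhibition across replicates above the hit cutoff set in the primary screen, cut at about 8.5% in these data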;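 note: 0% = DMSO wells and 100% = marimastat wells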
PLCg1 ctr: PLC-gamma1 enzyme inhibitors, counter-screen for PLC-beta3 inhibitor project, biochemical, fluorescence. hit rate 3.1% among 3,300. AID 743258, 2014. purified PLC-gamma1, fluorogenic substrate. shares compounds with PLCg1 inh. inhibition, % at 12.3 µM
PLCbeta3 conf: PLC-beta3 inhibitor confirmation, biochemical, fluorescence, purified enzyme; shares compounds with PLCg1 inh; fluorogenic substrate fluorescence; inhibition, % at 12.3 µM; hit rate 1% among 3,300; in the data active = inhibition above about 11%
* marks the source's active call; other numbers are inactive results; i = inactive; / = not tested or not shown. Shown are actives, neighbours in structure and some others; about 2.1% of the full set was active somewhere. Cut-off read from the data, not from the text of the source, unless noted: active = inhibition above about 9.5%; inactive = the rest.

SMILES	PLCg1 inh	PLC-beta3 inh	ADAM10 inh	Rce1 inh	ADAM17 inh	ADAM10 ctr	ADAM17 confirm	PLCg1 ctr	PLCbeta3 conf
COc1ccc(OC)c(N(CCN2C(=O)c3ccccc3C2=O)C(=O)C2CCC(=O)C2C)c1 (stereo unspecified)	0	1	-9	/	2	/	/	/	/
CC1=NN(c2ccccc2)C(=O)C1	24*	10	8	i	1	/	/	7	8
Cc1cccc(OCc2nnc(SCC(=O)Nc3cccc(C(=O)N4CCOCC4)c3)n2C)c1	5	-2	3	i	-7	/	/	/	/
CC(C)(C)OC(=O)N1CCCC(C(=O)Nc2cccc(C(=O)NCCCc3ccccc3)c2)C1 (stereo unspecified)	4	9	10	/	12*	20	10*	/	/
COc1cc(OC)cc(C(=O)NC2CCN(Cc3nnnn3Cc3cccs3)CC2)c1	12*	5	-4	i	2	/	/	1	-1
Cc1cc(C)nc(NS(=O)(=O)c2ccc(NC(=O)c3ccccc3[N+](=O)[O-])cc2)n1	1	-7	-4	i	-3	/	/	/	/
COc1ccc(Cn2cc(F)c(=O)n(CCC(C)C)c2=O)cc1[N+](=O)[O-]	13*	7	16	i	9.8*	-4	0	-6	-1
CCCCn1c(C(C)NC(=O)COC)nc2ccccc21 (stereo unspecified)	10*	1	-8	i	0	/	/	-3	-15
COc1ccccc1CNc1cncnc1	-11	-25	-53	i	-26	/	/	/	/
C/C(N)=C(/C#N)C(=O)CSc1nc2ccccc2c(=O)n1-c1ccc(C)c(Cl)c1	0	-1	-4	i	0	/	/	/	/
Cc1ccc(C(=O)c2cn[nH]c2-c2ccccc2O)cc1	14*	5	15	i	8.8*	-2	-1	-6	-4
COc1ccccc1C(=O)NCc1ccccn1	-3	-9	-7	i	-5	/	/	/	/
COc1ccc(S(=O)(=O)Nc2ccc3c(c2)CC(=O)N([C@@H](C)CO)C[C@H](C)[C@@H](CN(C)S(=O)(=O)c2ccc(F)cc2)O3)cc1	11*	6	14	/	10*	8	3	-2	-3
COc1ccc(C=NNc2nc3ccccc3s2)cc1	-20	-22	-12	/	1	/	/	/	/
Cc1c(C(=O)N2CC3(CC(c4cccc(NC(=O)[C@H]5CCC(=O)N5)c4)=NO3)C[C@@H]2C(N)=O)cc([N+](=O)[O-])cc1[N+](=O)[O-] (stereo partly specified)	3	-1	-1	i	-2	/	/	/	/
CCOC(=O)c1c(NC(=O)C2C3C=CC(CC3)C2C(=O)O)sc(C)c1C (stereo unspecified)	7	4	2	i	9.1*	-12	0	/	/
Cc1ccccc1NC(=O)CSc1nc(N)c(C#N)c(-c2cccs2)c1C#N	-20	-32	-70	i	-12	/	/	/	/
COc1ccc(C(C)NCCC(c2ccc(OC(C)C)cc2)c2ccccc2OC)cc1 (stereo unspecified)	16*	0	9	i	5	/	/	-1	0
COCC(C)n1c(SCC(=O)NC(=O)NCc2ccccc2)nc2ccccc2c1=O (stereo unspecified)	10*	8	12	/	10*	15	7	-1	-2
Cn1c(=O)c2cc(NC(=S)NC3CCCCC3)ccc2n1-c1ccccc1	-330	-477	-473	/	-130	/	/	/	/

Compound activity from PubChem BioAssay.
